Active and inactive are the calls of the source. Calls come from the whole dose curve; as a rule, active = well fitted curve in the direction sought with a large enough effect in the repeat runs; inconclusive = weak or mixed curves; inactive = flat fitted curve, though single readings scatter.
Assay: qHTS assay to test for compound auto fluorescence at 460 nm (blue) in HepG2 cell free culture (AID 720685)
Settings: Cell-free culture medium, blue autofluorescence 405/460 nm; series mostly up to 91.3 µM; fluorescence, % of fluorescent control: at the top concentration
Excerpt: U.S. Tox21 Program National Center for Advancing Translational Sciences [NCATS] NIH Chemical Genomics Center [NCGC] U.S. Environmental Protection Agency [EPA] National Institutes of Environmental Health Sciences [NIEHS] National Toxicology Program [NTP] U.S. Food and Drug Administration [FDA] Tox21 Assay Overview: Compound auto fluorescence often interferes with screening of the compound library against various biological targets and signaling pathways. Some of these compounds may have fluorophoric properties. Such properties may interfere with the assay outputs resulting in false positives and/or negatives. To decrease such complications and ensure the compound activities are relevant in terms of biological response, the Tox21 10K compound library was screened for auto fluorescence. From the fluorophores used as reporter signals in our screening assays, the auto fluorescence equivalencies of compounds against three fluorophores have been evaluated: Triamterene, Fluorescein and Rose Bengal sodium for blue, green and red fluorescence, respectively. The fluorescence intensities were measured using Excitation/Emission wavelengths at 405/460nm, 485/535nm and 540/590nm for blue, green and red labels, respectively. This assay includes the blue fluorescence data.
Tox21 Assay Protocol Summary: 5 uL of culture medium (MEM containing 10% FBS) per well was dispensed into black wall/clear bottom 1536-well plates using a Multidrop Combi Dispenser (ThermoFisher Scientific, Waltham, MA). After 23 nL compound or DMSO vehicle was transferred into assay plate by a pintool work station (Kalypsys, San Diego, CA), fluorescence intensities in the assay plates were measured by an Envision (PerkinElmer, Shelton, CT) plate reader using three labels for measuring blue, green and red fluorescence at […] 460, 535 and 590nm respectively.
% is set by controls: 0 for no effect and ±100 for the full control effect.

| SMILES | fluorescence, % of fluorescent control | outcome |
| --- | --- | --- |
| CNC(=O)Nc1ccc(Cl)c(Cl)c1 | -0.0022% (inactive) | – |
| CC(=O)OCC(=O)[C@@]1(O)[C@H](C)C[C@H]2[C@@H]3CCC4=CC(=O)C=C[C@]4(C)[C@@]3(F)[C@@H](O)C[C@@]21C | – | inactive |
| C=CCCCCCCCCC(=O)OCC | 0.0002% (inactive) | – |
| CC1=C(C/C=C(\C)CCC[C@H](C)CCC[C@H](C)CCCC(C)C)C(=O)c2ccccc2C1=O | 0.243% [at 46 µM] (inactive) | – |
| CCN(C=O)CC | -0.0177% [at 95.7 µM] (inactive) | – |
| Cc1ccc(C(=O)c2ccc(CC(=O)O)n2C)cc1 | -0.117% [at 18.6 µM] (inactive) | – |
| O=[N+]([O-])c1ccc(/C=N\O)o1 | -0.0416% [at 46 µM] (inactive) | – |
| C1CCC2(CCCCO2)OC1 | -0.0794% (inactive) | – |
| Nc1c2c(nc3c1CCC3)CCCC2 | 6.3e-05% [at 46 µM] (inactive) | – |
| O=C(O)CNC(=O)c1ccc(CO)o1 | 0.0193% (inactive) | – |
| CCO[Si](OCC)(OCC)c1ccccc1 | -0.185% (inactive) | – |
| CN1CC(=O)N/C1=N/C(=O)Nc1cccc(Cl)c1 | – | inactive |
| CC1=NN(c2cc(S(=O)(=O)O)ccc2Cl)C(=O)C1N=Nc1ccccc1 (stereo not given) | -0.812% (inactive) | – |
| C=COC(=O)C(C)(CC)CCC(C)C (stereo not given) | -0.201% (inactive) | – |
| CC(C)CCCO | 0.0393% (inactive) | – |
| CCCCN(CCC(=O)OCC)C(C)=O | -0.014% (inactive) | – |
| CC(C(=O)O)c1cccc(Oc2ccccc2)c1 (stereo not given) | -0.0014% [at 18.6 µM] (inactive) | – |
| COc1cc(-c2ccc(=O)[nH]n2)ccc1OC(F)F | -0.023% [at 46 µM] (inactive) | – |
| CCCCCCCCCC[N+](C)(C)[O-] | 0.0273% (inactive) | – |
| CC(=O)c1cnccn1 | 0.0244% [at 95.7 µM] (inactive) | – |

| SMILES | fluorescence, % of fluorescent control | outcome |
| --- | --- | --- |
| N[C@@H](CCC(=O)O)C(=O)O | – | inactive |
| O=C1CCCCCCCCCCCCCCO1 | 0.0187% (inactive) | – |
| Cc1ccnc(NS(=O)(=O)c2ccc(N)cc2)n1 | 0.0941% [at 18.6 µM] (inactive) | – |
| CCCC[N+](C)(CCCC)CCCC | -0.0828% (inactive) | – |
| NC(=O)N1c2ccccc2CC(=O)c2ccccc21 | 0.5% [at 46 µM] (inactive) | – |
| OCCc1ccccn1 | -0.137% (inactive) | – |
| CC1=NN(c2cccc(S(=O)(=O)O)c2)C(=O)C1 | -0.0012% (inactive) | – |
| CCCCCCCCCCCCSC | 0.106% (inactive) | – |
| O=S(=O)(O)c1cccc2ccccc12 | -0.07% (inactive) | – |
| C=CC(C)(CCC=C(C)C)OC(=O)CC (stereo not given) | 0.066% (inactive) | – |
| CC(=O)N1C[C@H](O)C[C@H]1C(=O)O | -0.148% [at 46 µM] (inactive) | – |
| C=CC(=O)OCCCl | -0.0998% [at 95.7 µM] (inactive) | – |
| CO[Si](C)(OC)c1ccccc1 | -0.0891% (inactive) | – |
| COc1c(N2CCNC(C)C2)c(F)cc2c(=O)c(C(=O)O)cn(C3CC3)c12 (stereo not given) | -0.055% [at 46 µM] (inactive) | – |
| O=C(O)CC(C(=O)O)S(=O)(=O)O (stereo not given) | -0.0239% (inactive) | – |
| C[C@@H]1C[C@H]2[C@@H]3C[C@H](F)C4=CC(=O)C(Cl)=C[C@]4(C)[C@@]3(F)[C@@H](O)C[C@]2(C)[C@@]1(O)C(=O)CO | -0.0931% [at 46 µM] (inactive) | – |
| CCC(=O)OCc1ccccc1 | 0.0328% (inactive) | – |
| CCCc1nn(C)c2c(=O)[nH]c(-c3cc(S(=O)(=O)N4CCN(C)CC4)ccc3OCC)nc12 | 0.13% [at 46 µM] (inactive) | – |
| CN1[C@@H]2CC[C@H]1CC(OC(=O)C(O)c1ccccc1)C2 (stereo not given in full) | – | inactive |
| CCOCC(C)O (stereo not given) | -0.0125% (inactive) | – |

From PubChem BioAssay (Tox21)
